From PubChem BioAssay
Tau fibril ThT – tau fibrillization inhibition (ThT binding) | 270,000 tested, 2.1% active | P10636 | recombinant tau K18 P301L, heparin-induced fibrillization, ThT fluorescence | Potency, µM (series often up to 57.4 µM), inactives show at the top dose activity, negative = inhibition, most hits filed as inhibitors; note: potency is the fitted concentration of half-maximal effect; nearly all actives have a fitted effect of over 55% in size
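K18 P301L tau (15 uM + 0.24 uM Alexa 594-tagged), heparin 20 uM, NaOAc pH 7, 6 h 37 C; ThT 30 uM, 1 h RT, ex 450/em 510 nm.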
Tau fluor cs – counter-screen for tau fibril formation inhibitors | tau K18 P301L Alexa594 fluorescence, heparin fibrillization | Potency, µM (series often up to 57.7 µM), without a hit: top-dose activity change, negative = decrease | 280,000 tested, 0.93% active | AID 1463; note: potency is the fitted concentration of half-maximal effect; nearly all actives have a fitted effect of over 55% in size
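Human tau K18 P301L (15 uM unlabeled, 0.24 uM Alexa 594-labeled) in 100 mM sodium acetate pH 7 with 20 uM heparin, 6 hr at 37 C. ThT 30 uM added, 1 hr ambient; Alexa 594 FP and total fluorescence read at 555/632 nm.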
Coupling enz – coupling enzyme interference in Giardia aldolase counter-screen | coupling enzyme system counterscreen, AmpLite Red fluorescence | activity change, negative = inhibition, % at 58.2 µM, hits read low | 290,000 tested, 0.67% active; in the data active = activity change below about -30%
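Fluorescence at 525 nm excitation and 598 nm emission measured inhibition of the coupled detection system without aldolase. Compounds (at 57.5 uM final) were preincubated 10 min at room temperature with coupling enzyme reagent before a 20 min substrate/AmpLite Red step.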
Tau fibril FP – blocks human tau fibril formation measured by polarization; Potency, µM (titrated, usually from 57.7 µM), inactives show top-dose activity, negative = inhibition, hits mostly inhibitors; K18 P301L tau heparin fibrillization, Alexa594 FP, 6 h; 280,000 tested, 0.39% active; AID 1468; note: potency is the fitted concentration of half-maximal effect; nearly all actives have a fitted effect of over 55% in size
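Heparin (20 uM) drove fibril formation of recombinant tau K18 P301L, 15 uM unlabeled with 0.24 uM Alexa 594 label, for 6 hr at 37 C in 100 mM sodium acetate pH 7. Fluorescence polarization (555/632 nm) read 1 hr after 30 uM ThT.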
USP1 inh – blocks the human USP1/UAF1 deubiquitinase complex. 390,000 tested, 0.23% active. O94782. AID 743255. Potency, µM (series often up to 57.1 µM), for inactives: at the top dose activity change, negative = inhibition, hits mostly inhibitors. recombinant USP1/UAF1, Ub-Rhodamine cleavage fluorescence; note: potency is the fitted concentration of half-maximal effect; nearly all actives have a fitted effect of over 60% in size
Target sequence (O94782 whole entry, looked up): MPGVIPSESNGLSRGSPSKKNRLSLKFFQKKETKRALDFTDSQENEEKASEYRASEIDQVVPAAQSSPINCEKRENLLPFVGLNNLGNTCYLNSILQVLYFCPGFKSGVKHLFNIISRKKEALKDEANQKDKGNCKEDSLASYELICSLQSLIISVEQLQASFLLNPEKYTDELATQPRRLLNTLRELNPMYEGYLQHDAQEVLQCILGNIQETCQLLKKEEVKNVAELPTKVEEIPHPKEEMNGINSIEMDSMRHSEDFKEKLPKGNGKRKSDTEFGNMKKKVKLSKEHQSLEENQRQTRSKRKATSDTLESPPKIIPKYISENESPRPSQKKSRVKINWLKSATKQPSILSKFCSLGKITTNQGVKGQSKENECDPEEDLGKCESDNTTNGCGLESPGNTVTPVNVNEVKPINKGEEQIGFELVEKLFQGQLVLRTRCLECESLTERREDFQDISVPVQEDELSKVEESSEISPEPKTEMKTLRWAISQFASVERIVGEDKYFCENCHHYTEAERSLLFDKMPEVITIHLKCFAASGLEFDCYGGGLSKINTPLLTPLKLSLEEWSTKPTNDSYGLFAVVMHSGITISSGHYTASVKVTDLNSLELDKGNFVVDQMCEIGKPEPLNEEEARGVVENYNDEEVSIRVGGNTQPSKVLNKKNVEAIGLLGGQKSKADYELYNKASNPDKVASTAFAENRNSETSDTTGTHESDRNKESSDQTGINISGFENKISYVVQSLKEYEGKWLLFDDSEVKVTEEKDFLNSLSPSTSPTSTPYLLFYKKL
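USP1/UAF1 complex (1 nM) preincubated 15 min at room temperature with compound, then Ub-Rho substrate (150 nM final) added. Kinetic fluorescence at 480/540 nm over 6 reads at 60 s intervals; 50 mM HEPES pH 7.8, 0.5 mM EDTA, 0.1 mg/ml BSA, 1 mM TCEP, 0.01% Tween-20.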
Numbers without * were called inactive; ? = inconclusive; nt = not tested or not shown; [ ] = remark or other dose. Only some compounds are listed: those with a hit (about 2.3% of all), similar ones and a draw of the others. Unless noted, calls come from the whole dose curve; as a rule, active = well fitted curve in the direction sought with a large enough effect; inconclusive = small, poorly fitted or top-dose-only effect, or another doubt; inactive = no such curve, though single readings can be large; an effect the other way counts as inactive or inconclusive. % is set by controls: 0 for no effect and ±100 for the full control effect.

SMILES	Tau fibril ThT	Tau fluor cs	Coupling enz	Tau fibril FP	USP1 inh
COc1cccc(CN2CC(C(=O)N3CCOCC3)CCC2=O)c1 (stereo not drawn)	nt	nt	0.0	nt	-12.8%
CC1=CC(=NOC(=O)/C=C/c2ccccc2)C=C(C)C1=O	22.4µM*	-28.4%	-45.4*	?	-11.0%
CCNc1nc2c(c(=O)[nH]c(=O)n2C)n1CC(O)COc1ccc(Cl)cc1Cl (stereo not drawn)	-0.1%	-6.6%	nt	6.3%	?
COc1ccc(N=Cc2c(O)c3ccccc3n2C(C)=O)cc1	15.8µM*	?	-16.2	?	?
CCN(c1ccccc1)S(=O)(=O)c1ccc2[nH]cc(C(=O)NC3CCCCC3)c(=O)c2c1	?	?	nt	3.55µM*	-9.1%
COc1ccc(C2C3C=CCC(c4cccc(/C=C/c5ccccc5)c4)C3C(=O)N2Cc2ccccc2)cc1Cl (stereo not drawn)	nt	nt	3.6	nt	nt
COc1ccc2ccc3c(c2c1)N=C[C@]1(O3)N(C)c2ccccc2C1(C)C	20µM*	?	-66.8*	?	?
CC(=O)C1=C(C)NC(SCC(=O)c2ccc(F)cc2)=C(C#N)C1c1ccco1 (stereo not drawn)	15.8µM*	?	-1.3	-4.9%	-8.7%
COc1ccc(CCn2c(NN=C(C)C)nc3c2c(=O)[nH]c(=O)n3C)cc1	22.4µM*	?	-24.2	?	-5.1%
Cc1ccc(NC(=O)Cn2c(=O)n(Cc3ccc4c(c3)OCO4)c(=O)c3oc4ccccc4c32)cc1C	?	-6.4%	nt	?	10.6%
C[N+]1(Cc2ccccc2)CCC(C(=O)OCC2CCCC2)CC1 (stereo not drawn)	4.6%	4.7%	nt	-1.6%	nt
COC(=O)C1=C(C)NC(C)=C([N+](=O)[O-])[C@@H]1c1ccccc1C(F)(F)F	?	-15.8%	-5.7	-3.7%	nt
CCc1ccc(NC2=CC(=O)C(=O)c3ccccc32)cc1	nt	nt	nt	nt	28.2µM*
CCCC(=O)Nc1cc(OC)c(NC(=O)NC2CCCCC2)cc1OC	2.9%	-0.2%	-45.3*	4.7%	-11.2%
COCCCn1c(C)nnc1SCC(=O)Nc1cccc(C)c1	nt	nt	-1.4	nt	-13.7%
COc1ccc(/C=N/Nc2ccc([N+](=O)[O-])cc2S(=O)(=O)N2CCN(C)CC2)cc1	?	-7.0%	-0.8	-8.4%	-4.3%
CCN1C(=O)/C(=C2/C=CC=CN2C)SC1=S	?	-9.6%	-1.0	-2.7%	-11.5%
CCCCC(=O)Nc1nc(C)c(-c2csc(Nc3cc(OC)ccc3OC)n2)s1	?	15.8µM*[quencher]	2.1	?	9.3%
COc1ccc(N=Cc2sc(O)c3ccccc23)cc1	?	7.08µM*[quencher]	-6.0	?	?
CNc1nc(NCc2ccccc2)c2ccccc2n1	nt	nt	2.2	nt	-7.8%
Cc1cccc(C)c1OCC(=O)N=Nc1c(O)[nH]c2ccc(Br)cc12	?	?	0.7	-12.1%	-2.5%
COCCn1c(=O)cnc2cnc(Nc3cccc(OC)c3)nc21	nt	nt	1.2	nt	nt
CCCCC(=O)N1C/C=C\C(c2ccc(OC)cc2)N(Cc2ccc(F)cc2)C(=O)C1Cc1ccccc1 (stereo not drawn)	nt	nt	-5.2	nt	nt
CN1CCc2c(sc3c2C(=O)NC(c2cccs2)N3)C1 (stereo not drawn)	12.6µM*	-18.2%	-5.5	?	?
COc1cccc(-n2c(SCc3cc(=O)oc4cc(O)c(O)cc34)nc3ccccc3c2=O)c1	25.1µM*	14.1µM*[quencher]	6.9	?	-23.4%
SMILES	Tau fibril ThT	Tau fluor cs	Coupling enz	Tau fibril FP	USP1 inh
CN(C)c1ccc(NC(=O)Cn2nnc3sc4c(c3c2=O)CCC(C(C)(C)C)C4)cc1 (stereo not drawn)	?	?	nt	12.8%	-6.2%
CCN(CC)c1ccc2cc(-c3nc(-c4cc(OC)c(OC)c(OC)c4)no3)c(=O)oc2c1	?	-8.8%	nt	-7.2%	39.8µM*
C[n+]1ccc(/C=C/c2ccccc2O)c2ccccc21	?	-13.9%	-10.9	-4.5%	-2.8%
CC1(C)Cc2c(c(N3CCOCC3)nc3snc(Br)c23)CO1	?	-3.4%	5.9	-12.9%	-13.1%
COC(=O)CC1(c2cccc3ccccc23)C(=O)c2ccccc2C1=O	15.8µM*	?	-4.5	-5.5%	-9.1%
CCn1c(C)cs/c1=N\S(=O)(=O)c1ccccc1	nt	nt	nt	nt	-17.8%
Cc1[nH]c2ccc3c(ncn3CCC#N)c2c1C	-6.7%	-1.5%	-36.5*	-1.7%	1.6%
CC#CCN1c2ccccc2[C@]23C[C@@H](C(=O)OC)N(S(=O)(=O)c4cccs4)C2=NC(C(=O)OC)=C(C(=O)OC)[C@H]13	4.4%[11.5 µM]	-5.0%[11.6 µM]	1.6	3.7%[11.6 µM]	nt
COC(=O)C/C=C\[C@@H](C)[C@@H](/C=N\O[C@@H](C)CN1CCCCc2nc(C)c(C)cc21)NS(=O)(=O)c1ccc(C)cc1	-15.0%[11.5 µM]	-20.6%[11.6 µM]	2.0	-2.5%[11.6 µM]	nt
O=C(c1ccccc1Br)N1CCC(c2nc3ccccc3o2)CC1	-1.1%	-2.5%	nt	4.7%	-22.0%
CCCCCNC(=O)c1ccc2c(=O)[nH]c3c(C(=O)NCC4CCCO4)sc(=S)n3c2c1 (stereo not drawn)	14.1µM*	-28.5%	6.8	10.2%	-26.0%
CCOc1ccc(-c2nc(-c3ccccc3)c(-c3ccccc3)[nH]2)cc1OCC	-7.2%	?	nt	?	-14.1%
Cn1cc(C(=O)N/N=C/c2ccc(Br)c([N+](=O)[O-])c2)c2ccccc21	nt	14.1µM*[quencher]	0.8	?	-5.0%
Fc1cccc2sc(Nc3nc4cc5c(cc4s3)OCO5)nc12	7.94µM*	7.94µM*[quencher]	-0.9	-2.3%	-19.4%
Cc1ccc(NC(=O)c2cnn3c(C(F)F)cc(-c4ccccc4)nc23)cc1F	-6.5%	-9.9%	nt	-9.2%	-25.2%
O=C(COc1ccccc1F)Nc1ccc(Cl)c(-c2nc3ccccc3[nH]2)c1	-14.4%	?	nt	?	1.3%
CCCC(C)C(=O)Nc1nc(C)c(-c2csc(Nc3ccc(Cl)cc3)n2)s1 (stereo not drawn)	?	15.8µM*[quencher]	-1.8	10.8%	-28.3%
O=S(=O)(Nc1ccc(Cl)cc1)c1ccc(NS(=O)(=O)c2ccc3c(c2)OCCO3)cc1	13.9%	?	nt	14.1µM*	-19.3%
COc1cccc(CNC(=O)c2ccc3c(c2)nnn3C2CCCC2)c1	-9.8%	-19.2%	nt	-5.1%	-7.3%
CNc1c(NC(=O)COc2ccc(Cl)cc2)c(=O)oc2ccccc12	nt	nt	1.7	nt	-16.9%
Cc1[nH]c(C(=O)N/N=C/c2ccc(N(C)C)cc2)c(C)c1C(=O)N/N=C/c1ccc(N(C)C)cc1	2.24µM*	?	0.6	-0.5%	-22.6%
COc1ccc(OC)c(NS(=O)(=O)c2ccc3[nH]c(=O)[nH]c3c2)c1	nt	nt	nt	nt	-26.4%
COc1ccc(/C=C/C(=O)NNc2cc(=O)n(C)c(=O)n2C)cc1OC	nt	?	-31.4*	8.9%	-21.0%
COC(=O)C1=CN(c2cccc(C)c2)C=C(C(=O)OC)C1c1cc(OC)c(O)c([N+](=O)[O-])c1	15.8µM*	?	1.4	13.1%	-17.3%
CCN1C(=O)[C@H]2[C@H]3CN=C(SCc4ccc(Cl)cc4)N3[C@@](CC)(C(=O)OC)[C@H]2C1=O	nt	nt	nt	nt	-5.1%
CC1=C(C(=O)Nc2ccccc2)C(c2ccc(C)o2)n2c(s/c(=C\c3ccco3)c2=O)=N1 (stereo not drawn)	12.6µM*	?	-2.2	?	?
